Source: the supplement of paper PMC10849652
Targets with a hit are over-represented here; the source holds about 7,900 in all. About 0.6% of all pairs of compound and target were hits. Unmarked numbers belong to inactive results.

Tests used:
Experiment in all cases: log2 fold change, soluble protein after heating vs DMSO (PISA); higher = thermal stabilisation; K562 cells, 10 uM, 30 min; active = over 0.2 and 3.5 SD of the protein, either way, in both replicates (recomputed)
[1] = compound: NC(=O)Nc1cc(-c2cccc(F)c2)sc1C(=O)N[C@H]1CCCNC1
Outline: (§1)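 K562 cells at 2×10^6 cells/mL were treated for 30 min with 10 μM compound, and aliquots were heated for 3 min over 48°C-58°C before pooling. Extraction used PBS with 0.5% NP-40 at 4°C, and soluble protein was the supernatant after 21,000xg for 90 min, measured by TMTpro 16plex LC-MS/MS with channel sums equalised. Thermal stability values, relative to control samples and from duplicates, are log2 fold changes.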

[2] = compound: NC(=O)c1cnc(N[C@@H]2CCCC[C@@H]2N)nc1Nc1cccc(-n2nccn2)c1
Outline: as §1

[3] = compound: NC1(c2ccc(-c3nc4ccn5c(=O)[nH]nc5c4cc3-c3ccccc3)cc2)CCC1
Outline: as §1

[4] = compound: NCC(=O)Nc1ccc(-n2nc(C(F)(F)F)cc2-c2ccc3c(ccc4ccccc43)c2)cc1
Outline: as §1

entinostat = compound: Nc1ccccc1NC(=O)c1ccc(CNC(=O)OCc2cccnc2)cc1 [entinostat]
Outline: as §1

vorinostat = compound: O=C(CCCCCCC(=O)Nc1ccccc1)NO [vorinostat]
Outline: as §1

citarinostat = compound: O=C(CCCCCCNC(=O)c1cnc(N(c2ccccc2)c2ccccc2Cl)nc1)NO [citarinostat]
Outline: as §1

silmitasertib = compound: O=C(O)c1ccc2c(c1)nc(Nc1cccc(Cl)c1)c1ccncc12 [silmitasertib]
Outline: as §1

[5] = compound: O=C1NC(=O)C(c2cnc3ccccn23)=C1c1cn2c3c(cc(F)cc13)CN(C(=O)N1CCCCC1)CC2
Outline: as §1

[6] = compound: c1cc(OCCN2CCCCC2)cc(-c2n[nH]c3ccc(-c4nnc[nH]4)cc23)c1
Outline: as §1

entospletinib = compound: c1cn2cc(-c3ccc4cn[nH]c4c3)nc(Nc3ccc(N4CCOCC4)cc3)c2n1 [entospletinib]
Outline: as §1

Sequence of UniProt O75400 (O75400 whole entry, looked up): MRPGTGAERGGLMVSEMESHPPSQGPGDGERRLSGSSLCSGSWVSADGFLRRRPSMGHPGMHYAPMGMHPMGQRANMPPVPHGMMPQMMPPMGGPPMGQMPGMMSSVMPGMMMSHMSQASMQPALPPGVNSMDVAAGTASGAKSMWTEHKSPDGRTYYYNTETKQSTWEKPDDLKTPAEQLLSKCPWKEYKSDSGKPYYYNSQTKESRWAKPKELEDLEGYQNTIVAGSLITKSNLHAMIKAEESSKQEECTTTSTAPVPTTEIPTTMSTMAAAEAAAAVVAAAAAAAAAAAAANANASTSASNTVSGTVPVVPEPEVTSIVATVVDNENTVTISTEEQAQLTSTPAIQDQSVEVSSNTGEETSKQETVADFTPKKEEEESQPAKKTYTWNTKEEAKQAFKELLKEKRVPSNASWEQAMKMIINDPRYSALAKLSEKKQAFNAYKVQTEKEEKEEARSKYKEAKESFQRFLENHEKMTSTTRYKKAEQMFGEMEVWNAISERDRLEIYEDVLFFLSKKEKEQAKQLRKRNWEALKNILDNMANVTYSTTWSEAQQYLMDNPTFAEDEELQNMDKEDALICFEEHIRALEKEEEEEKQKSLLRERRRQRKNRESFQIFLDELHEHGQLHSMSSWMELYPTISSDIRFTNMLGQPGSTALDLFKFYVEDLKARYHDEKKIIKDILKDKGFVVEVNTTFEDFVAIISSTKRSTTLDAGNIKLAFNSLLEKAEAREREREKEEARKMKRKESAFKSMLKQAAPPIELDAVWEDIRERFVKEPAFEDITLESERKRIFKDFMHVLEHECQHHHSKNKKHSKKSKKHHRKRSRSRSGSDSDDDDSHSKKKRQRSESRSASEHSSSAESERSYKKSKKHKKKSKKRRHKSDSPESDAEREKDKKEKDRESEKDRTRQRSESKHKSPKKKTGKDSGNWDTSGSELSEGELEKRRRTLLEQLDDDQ
Sequence of UniProt Q15172 (Q15172 whole entry, looked up): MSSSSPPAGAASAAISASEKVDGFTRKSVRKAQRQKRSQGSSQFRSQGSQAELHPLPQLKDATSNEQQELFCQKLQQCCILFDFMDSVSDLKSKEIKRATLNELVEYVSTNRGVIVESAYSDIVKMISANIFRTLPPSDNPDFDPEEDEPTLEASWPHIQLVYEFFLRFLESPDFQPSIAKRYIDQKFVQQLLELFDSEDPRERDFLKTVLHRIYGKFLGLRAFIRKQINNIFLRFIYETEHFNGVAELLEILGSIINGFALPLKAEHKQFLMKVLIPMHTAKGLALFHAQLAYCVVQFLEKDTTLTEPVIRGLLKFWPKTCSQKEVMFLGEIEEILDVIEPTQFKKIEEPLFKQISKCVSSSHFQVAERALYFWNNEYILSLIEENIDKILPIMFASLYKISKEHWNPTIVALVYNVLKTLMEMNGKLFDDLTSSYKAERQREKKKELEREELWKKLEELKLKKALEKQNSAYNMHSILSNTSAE
Sequence of UniProt Q9UMR5 (Q9UMR5 whole entry, looked up): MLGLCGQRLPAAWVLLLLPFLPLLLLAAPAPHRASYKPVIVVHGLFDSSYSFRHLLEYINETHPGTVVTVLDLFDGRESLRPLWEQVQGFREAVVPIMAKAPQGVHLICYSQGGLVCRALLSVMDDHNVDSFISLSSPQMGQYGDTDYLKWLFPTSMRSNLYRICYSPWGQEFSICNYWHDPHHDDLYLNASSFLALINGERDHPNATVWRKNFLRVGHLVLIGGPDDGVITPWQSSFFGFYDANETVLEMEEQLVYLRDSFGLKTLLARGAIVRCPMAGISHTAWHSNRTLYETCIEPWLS
Sequence of UniProt Q13131 (Q13131 whole entry, looked up): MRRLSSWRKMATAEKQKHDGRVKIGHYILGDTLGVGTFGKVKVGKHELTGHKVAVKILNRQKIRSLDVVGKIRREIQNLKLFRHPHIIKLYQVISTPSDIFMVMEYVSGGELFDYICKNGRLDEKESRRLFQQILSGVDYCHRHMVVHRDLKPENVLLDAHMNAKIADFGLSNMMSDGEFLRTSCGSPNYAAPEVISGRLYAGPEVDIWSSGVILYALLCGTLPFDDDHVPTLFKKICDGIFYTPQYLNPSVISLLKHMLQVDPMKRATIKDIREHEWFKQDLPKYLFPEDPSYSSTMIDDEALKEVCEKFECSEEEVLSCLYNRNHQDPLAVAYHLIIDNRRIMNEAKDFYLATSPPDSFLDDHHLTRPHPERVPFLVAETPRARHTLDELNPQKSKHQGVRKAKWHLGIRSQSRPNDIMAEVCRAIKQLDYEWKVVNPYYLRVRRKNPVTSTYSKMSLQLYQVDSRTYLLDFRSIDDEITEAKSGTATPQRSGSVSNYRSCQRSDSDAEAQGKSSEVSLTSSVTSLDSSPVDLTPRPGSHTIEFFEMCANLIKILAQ
Sequence of UniProt Q96KB5 (Q96KB5 whole entry, looked up): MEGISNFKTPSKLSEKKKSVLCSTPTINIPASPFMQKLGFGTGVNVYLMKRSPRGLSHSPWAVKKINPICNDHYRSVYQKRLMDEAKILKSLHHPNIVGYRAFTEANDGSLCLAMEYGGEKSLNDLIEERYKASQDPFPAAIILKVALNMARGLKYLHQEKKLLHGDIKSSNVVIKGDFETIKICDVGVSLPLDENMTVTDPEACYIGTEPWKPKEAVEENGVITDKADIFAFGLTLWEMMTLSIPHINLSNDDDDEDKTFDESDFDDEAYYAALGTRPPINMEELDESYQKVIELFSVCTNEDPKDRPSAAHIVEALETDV
Sequence of UniProt Q9P2B2 (Q9P2B2 whole entry, looked up): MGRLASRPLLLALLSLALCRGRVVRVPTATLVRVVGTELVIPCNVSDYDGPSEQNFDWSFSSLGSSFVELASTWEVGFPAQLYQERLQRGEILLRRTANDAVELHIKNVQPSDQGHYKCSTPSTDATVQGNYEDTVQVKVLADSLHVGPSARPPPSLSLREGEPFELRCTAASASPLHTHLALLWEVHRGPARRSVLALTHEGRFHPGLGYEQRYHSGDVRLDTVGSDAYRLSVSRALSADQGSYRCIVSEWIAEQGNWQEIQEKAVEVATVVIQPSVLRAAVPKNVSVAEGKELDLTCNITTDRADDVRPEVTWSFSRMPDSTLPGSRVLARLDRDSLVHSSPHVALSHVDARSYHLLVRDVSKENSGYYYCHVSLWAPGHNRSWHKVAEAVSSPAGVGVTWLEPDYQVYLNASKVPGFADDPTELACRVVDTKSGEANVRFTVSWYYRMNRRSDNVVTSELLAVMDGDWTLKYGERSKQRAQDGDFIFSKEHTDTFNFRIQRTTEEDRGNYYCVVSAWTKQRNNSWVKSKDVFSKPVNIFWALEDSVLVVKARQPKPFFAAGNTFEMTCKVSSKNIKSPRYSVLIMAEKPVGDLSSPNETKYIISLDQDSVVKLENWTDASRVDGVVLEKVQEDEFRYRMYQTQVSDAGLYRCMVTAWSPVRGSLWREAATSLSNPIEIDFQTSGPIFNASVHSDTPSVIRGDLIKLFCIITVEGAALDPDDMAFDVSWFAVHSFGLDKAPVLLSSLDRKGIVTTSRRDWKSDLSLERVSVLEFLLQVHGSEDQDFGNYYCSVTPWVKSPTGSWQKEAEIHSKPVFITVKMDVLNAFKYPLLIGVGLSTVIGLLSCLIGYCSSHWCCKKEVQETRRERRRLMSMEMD
Sequence of UniProt Q8WUM4 (Q8WUM4 whole entry, looked up): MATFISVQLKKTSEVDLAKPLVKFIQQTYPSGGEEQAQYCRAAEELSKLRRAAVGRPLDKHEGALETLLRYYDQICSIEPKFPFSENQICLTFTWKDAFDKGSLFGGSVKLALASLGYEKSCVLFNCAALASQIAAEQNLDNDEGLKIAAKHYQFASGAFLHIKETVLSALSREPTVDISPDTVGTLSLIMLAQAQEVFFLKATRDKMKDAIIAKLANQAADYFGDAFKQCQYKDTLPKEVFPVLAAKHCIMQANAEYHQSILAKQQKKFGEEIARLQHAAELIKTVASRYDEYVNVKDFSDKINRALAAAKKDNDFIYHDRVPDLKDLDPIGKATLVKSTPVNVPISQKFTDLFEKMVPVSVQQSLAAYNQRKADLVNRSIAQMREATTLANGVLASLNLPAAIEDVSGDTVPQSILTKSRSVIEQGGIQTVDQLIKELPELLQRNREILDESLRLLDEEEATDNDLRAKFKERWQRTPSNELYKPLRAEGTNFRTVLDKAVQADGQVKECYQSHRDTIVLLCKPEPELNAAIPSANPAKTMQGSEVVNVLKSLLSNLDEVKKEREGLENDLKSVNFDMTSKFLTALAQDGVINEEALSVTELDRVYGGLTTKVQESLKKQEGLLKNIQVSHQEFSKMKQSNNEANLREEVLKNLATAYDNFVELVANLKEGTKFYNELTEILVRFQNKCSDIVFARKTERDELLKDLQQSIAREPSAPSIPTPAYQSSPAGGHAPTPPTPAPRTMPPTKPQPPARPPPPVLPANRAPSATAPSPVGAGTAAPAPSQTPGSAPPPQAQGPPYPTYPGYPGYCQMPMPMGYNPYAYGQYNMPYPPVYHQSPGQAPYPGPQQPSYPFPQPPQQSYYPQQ
Sequence of UniProt P48556 (P48556 whole entry, looked up): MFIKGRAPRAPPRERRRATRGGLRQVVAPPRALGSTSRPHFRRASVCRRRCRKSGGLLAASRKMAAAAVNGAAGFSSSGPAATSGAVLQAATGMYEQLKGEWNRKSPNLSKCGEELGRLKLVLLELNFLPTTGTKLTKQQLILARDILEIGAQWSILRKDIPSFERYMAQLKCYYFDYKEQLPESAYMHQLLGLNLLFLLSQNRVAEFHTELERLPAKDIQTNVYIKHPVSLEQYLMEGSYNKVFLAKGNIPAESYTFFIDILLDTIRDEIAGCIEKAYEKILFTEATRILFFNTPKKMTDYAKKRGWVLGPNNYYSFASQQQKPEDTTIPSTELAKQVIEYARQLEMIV
Sequence of UniProt P25788 (P25788 whole entry, looked up): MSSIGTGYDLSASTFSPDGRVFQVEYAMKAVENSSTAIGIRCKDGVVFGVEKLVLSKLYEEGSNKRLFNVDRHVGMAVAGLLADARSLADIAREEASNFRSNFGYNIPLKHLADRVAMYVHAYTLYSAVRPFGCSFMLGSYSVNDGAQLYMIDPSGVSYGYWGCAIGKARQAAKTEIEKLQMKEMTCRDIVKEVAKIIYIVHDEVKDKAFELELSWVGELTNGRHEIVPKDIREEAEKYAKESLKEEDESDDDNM

Target | log2 fold change [1] | log2 fold change [2] | log2 fold change [3] | log2 fold change [4] | log2 fold change (entinostat) | log2 fold change (vorinostat) | log2 fold change (citarinostat) | log2 fold change (silmitasertib) | log2 fold change [5] | log2 fold change [6] | log2 fold change (entospletinib)
PSMA3 (UniProt P25788) | 0.03 | 0.022 | 0.071 | 0.058 | -0.027 | -0.029 | 0.005 | -0.002 | 0.102 | -0.056 | 0.009
PBK (UniProt Q96KB5) | -0.1 | -0.045 | -0.098 | -0.088 | 0.095 | 0.154 | 0.119 | 0.157 | 0.02 | -0.011 | 0.109
PPP2R5C isoform 4 (UniProt Q13362) | -0.035 | 0.079 | -0.064 | -0.065 | 0.012 | -0.033 | 0.055 | -0.015 | -0.022 | 0.058 | -0.023
POLA2 (UniProt Q14181) | -0.102 | -0.115 | -0.129 | -0.133 | -0.014 | 0.072 | 0.054 | 0.058 | -0.054 | -0.026 | -0.047
PSMC6 (UniProt P62333) | 0.007 | 0.015 | 0.069 | 0.075 | -0.015 | -0.005 | -0.048 | -0.035 | 0.072 | -0.075 | 0.01
PECAM1 (UniProt P16284) | 0.005 | 0.092 | 0.034 | 0.053 | -0.13 | -0.057 | 0.033 | -0.039 | -0.064 | -0.023 | -0.071
PCBP2 isoform 3 (UniProt Q15366) | 0.001 | -0.074 | -0.102 | -0.088 | 0.062 | 0.099 | 0.104 | 0.019 | -0.015 | -0.023 | 0.009
PRPF31 (UniProt Q8WWY3) | -0.076 | -0.138 | -0.241 | -0.065 | 0.071 | 0.182 | 0.042 | -0.038 | -0.194 | -0.038 | 0.025
PRPF40A (UniProt O75400) | -0.014 | -0.001 | 0 | -0.062 | 0.114 | 0.048 | 0.079 | -0.038 | 0.003 | -0.067 | 0.057
POLR1A (UniProt O95602) | 0.044 | 0.012 | -0.208 | 0.172 | -0.012 | 0.098 | 0.018 | 0.033 | 0.036 | 0.045 | -0.057
PSMD8 (UniProt P48556) | -0.035 | 0.042 | -0.07 | 0.009 | -0.009 | 0.016 | -0.015 | 0.007 | 0.019 | -0.101 | 0.012
PRMT8 (UniProt Q9NR22) | 0.403 (active) | -0.149 | -0.118 | -0.054 | 0.21 | 0.029 | -0.031 | -0.039 | -0.057 | -0.006 | 0
PPID (UniProt Q08752) | -0.073 | -0.075 | -0.093 | -0.065 | 0.049 | 0.108 | 0.108 | 0.095 | -0.028 | 0 | 0.019
PPT2 isoform 3 (UniProt Q9UMR5) | 0.035 | 0.008 | -0.15 | 0.017 | 0.02 | 0.063 | 0.015 | 0.018 | 0.029 | 0.034 | -0.04
PDCD6IP (UniProt Q8WUM4) | -0.055 | -0.1 | -0.186 | -0.103 | 0.149 | 0.186 | 0.113 | 0.094 | -0.009 | 0 | 0.023
PPT1 (UniProt P50897) | -0.049 | -0.095 | -0.338 (active) | -0.096 | -0.03 | -0.036 | 0.053 | 0.019 | -0.041 | -0.041 | 0.057
PTGFRN (UniProt Q9P2B2) | -0.115 | 0.083 | 0.013 | 0.014 | -0.071 | -0.055 | 0.021 | -0.006 | -0.007 | -0.104 | -0.007
PPP2R5A (UniProt Q15172) | 0.098 | 0.009 | -0.254 (active) | -0.013 | 0.094 | 0.106 | 0.114 | -0.059 | -0.044 | -0.021 | 0.001
PIP4K2C (UniProt Q8TBX8) | 0.016 | 0.192 | -0.125 | 0.293 | -0.027 | -0.071 | -0.036 | 0.497 | 0.12 | 0.036 | -0.031
POLD1 (UniProt P28340) | -0.01 | -0.027 | -0.095 | -0.007 | 0.005 | -0.098 | 0.117 | 0.03 | -0.122 | -0.011 | 0.001
PLCB3 (UniProt Q01970) | -0.005 | -0.086 | -0.141 | -0.023 | 0.037 | -0.008 | -0.007 | 0.008 | 0.005 | 0.064 | 0.028
PKM (UniProt P14618) | 0.01 | -0.029 | 0.011 | -0.025 | -0.013 | -0.009 | 0.016 | -0.016 | -0.032 | -0.02 | -0.04
PRKAA1 isoform 2 (UniProt Q13131) | -0.141 | -0.009 | -0.049 | -0.007 | 0.002 | 0.052 | 0.044 | -0.006 | -0.007 | -0.056 | -0.015
PELO (UniProt Q9BRX2) | -0.028 | -0.089 | -0.098 | -0.174 | 0.058 | 0.064 | 0.009 | 0.054 | 0.063 | -0.057 | 0.05
PIGG (UniProt Q5H8A4) | -0.046 | -0.032 | -0.06 | 0.052 | 0.039 | -0.104 | 0.052 | 0.025 | -0.019 | 0.029 | -0.034
PSMC1 (UniProt P62191) | 0.011 | 0.029 | 0.014 | 0.043 | -0.013 | -0.013 | -0.032 | 0.001 | 0.026 | -0.047 | 0.006
PIP4K2A (UniProt P48426) | -0.026 | 0.013 | -0.086 | 0.113 | 0.026 | -0.037 | 0.004 | 0.259 | 0.057 | -0.057 | -0.049
